High-throughput results: PubChem, National Center for Advancing Translational Sciences (NCATS)
This excerpt belongs to a sample that is enriched for hits.
KDM5B inh = Primary screen for KDM5B Histone Demethylases FDH-coupled qHTS | Lysine-specific demethylase 5B (Homo sapiens), Q9UGL1 | KDM5B demethylase, FDH-coupled NADH fluorescence (FDH is formaldehyde dehydrogenase) | Potency, µM (doses to about 57.7 µM), actives largely listed as inhibitors | 220,000 compounds, 2.6% hits | AID 1347165, 2019; active = well fitted inhibition curve with a large enough effect; note: nearly all actives have a fitted effect of over 70% in size
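KDM5BΔAP (200 nM final) in 50 mM HEPES pH 7.5, 0.01% Tween-20 was preincubated 10 min at RT with compound over a concentration range. Substrate mix (H3K4me3 12.5 µM, α-KG 25 µM, Fe²⁺, ascorbate, NAD⁺, FDH) was added, and NADH fluorescence change over 30 min gave dose-response curves.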
Hits are given with their value; 0 = inactive; ! = not confirmed by another sample.

SMILES	KDM5B inh
Cn1nc(C2CCNC2)c2c(C(=O)NC3CC3)cc(C3CC3)nc21 (configuration not stated)	100µM
Cn1nccc1C(O)c1cc2n(n1)CCN(CC(=O)N1CCOCC1)C2 (configuration not stated)	0
Cc1nc(CCC(=O)NCc2cc3n(n2)CCCN(C(=O)N(C)C)C3)n[nH]1	0
CCc1ccc2c(c1)[C@]1(C(=O)N2)N2CCC[C@H]2[C@@H](C(=O)c2ccc(F)cc2)[C@]12C(=O)Nc1ccccc12	0
COC(=O)CNC(=O)C1CCc2nnc(-c3ccc(Cl)nc3)n21 (configuration not stated)	0
Cc1ccc(CC(=O)N2CC(c3nnc(-c4ccc(C)cc4)o3)C3(CCOCC3)C2)cc1 (configuration not stated)	0
CC(C)CCNc1nc(C(=O)OC(C)C(=O)NC(=O)NC2CC2)cs1 (configuration not stated)	0
CCCc1noc(-c2nc(-c3ccc4c(c3)OCO4)no2)n1	25.1µM
CN1CCCCC12Cc1ccccc1CN(C(=O)CCCC(=O)O)C2 (configuration not stated)	0
Cc1ccc(F)cc1NS(=O)(=O)c1ccc(N2CC(C(=O)O)CC2=O)cc1 (configuration not stated)	0
CCOc1nccnc1NC1CCN(C(=O)NC)CC1	28µM
O=C(Nc1ccc(CC(=O)N2CCOCC2)cc1)c1cc(F)cc(F)c1	0
O=C(CSc1nc2cc([N+](=O)[O-])ccc2o1)Nc1cccc(Cl)c1	0
O=C(CN1CCN(C(=O)c2nn(Cc3ccccc3)c(=O)c3ccccc23)CC1)N1CCOCC1	0
Cc1cc(C[C@@H]2COC[C@@H]2NC(=O)CCn2cnc3ccccc32)on1	0
COc1ccc(N2CCN(c3ncncc3-c3nc(-c4ccccc4)no3)CC2)cc1	0
O=C(NCCc1cnn(-c2ccccc2)c1)C1NCCc2[nH]cnc21 (configuration not stated)	0
C[S+](=O)([O-])c1cccc(-c2ccc3ncn(-c4ccc(F)cc4F)c(=O)c3n2)c1	0
CN(CC(=O)NC(=O)NC1CCCC1)Cc1ccc(C(F)(F)F)cc1	0
COCCn1cnc2ccc(-c3ccnn3C)nc2c1=O	35.5µM
COc1ccc(NC(=O)c2cc3n(n2)CC(c2ccc(Cl)cc2)OC3)cc1Cl (configuration not stated)	25µM
O=C(O)C(c1c[nH]c2cc(CO)ccc12)N1CCN(CCOc2ccc(Cl)cc2)CC1 (configuration not stated)	0
CC(C)NS(=O)(=O)c1ccc(NC(=O)C2c3ccccc3Oc3ccccc32)cc1	0
Cc1cccc(C(=O)Nc2cccc(-c3cn4ccccc4n3)c2)c1	0
COCCn1c2c(c(=O)[nH]c1=O)C(c1cccc(Cl)c1)C1=C(N2)c2ccccc2C1=O (configuration not stated)	0
SMILES	KDM5B inh
COc1ccc(N(Cc2cc3ccccc3[nH]c2=O)C(=O)c2cccc(Cl)c2)cc1	0
O=C(CCC[C@H]1NC[C@@H]2CC1CN(Cc1ccccc1)C2)N1CCCCC1	0
CN(Cc1cccc(CCN)c1)Cc1cccc2ncccc12	0
Cc1[nH]c2ccc(C(=O)N[C@H]3CCOC[C@H]3C3CCOCC3)cc2c1C	0
Cc1ccc(C(=O)N/N=C/CC(C)C)cc1	0
C=CCn1c(COc2ccc(C(C)(C)C)cc2)n[nH]c1=S	0
Cc1nc(NCCc2ccc3c(c2)OCCO3)c2c3c(sc2n1)CCC3	0
O=C(O)/C=C/c1cccc(Cl)c1	0
COCCN1Cc2ccc(NCC(C)C)nc2C(C)(C(=O)Nc2ccncc2)C1 (configuration not stated)	28µM
O=C(NC1CCCC(C(F)(F)F)C1)c1ccccn1 (configuration not stated)	0
COc1cc(C#N)cc(Cl)c1OCc1ccccc1C#N	0
CCCCN(CCCC)c1cc(F)nc(N)n1	0
COc1ccc(Cc2nc3nccc(-c4ccccc4)n3n2)cc1	0
CCCS(=O)(=O)N1CCCC(Cc2noc(-c3cccnc3)n2)C1 (configuration not stated)	0
CCCCCN1CCN(c2nc3c(c(=O)[nH]c(=O)n3C)n2Cc2ccccc2C)CC1	0
Cc1ccc(N2CC(c3noc(-c4ccc(F)cc4)n3)CC2=O)cc1 (configuration not stated)	0
COCCNC(=O)c1cc(-c2cnn(Cc3ccccc3)c2)cc2ncn(C)c12	35µM
CN(Cc1cccnc1)c1ccc2ncc(Nc3ccc(C(F)(F)F)cc3)n2n1	25.1µM
CCOC(=O)C(NC(=O)c1cc2ccccc2o1)C(=O)OCC	0
O=C(NCC1CCOCC1)c1ccc(C(F)(F)F)cc1	0
COc1cc(NC(=O)c2cc3n(n2)CC(c2ccc4c(c2)OCO4)OC3)c(OC)cc1Cl (configuration not stated)	0
Cc1nc(CN2C[C@H](C(=O)NCc3cccc(Cl)c3)C[C@@H]2c2ccc(F)cc2)cs1	0
CCCN1CCN(c2nnc(-n3cccc3CNCc3ccc(OC)cc3OC)s2)CC1	0
CN(Cc1ccc(-c2ccc(Cl)cc2)o1)C(=O)CSc1nnc(C2CC2)n1CCC(N)=O	0
CCOc1cccc(C(C)NC(=O)N(C)Cc2ccc(C#N)cc2)c1 (configuration not stated)	0
SMILES	KDM5B inh
CC(NCc1nc2c([nH]1)c(=O)n(C)c(=O)n2C)c1ccccc1 (configuration not stated)	0
NC(=O)c1ccc(NC(=O)CCc2ncc(-c3ccccc3F)o2)cc1	0
O=C(c1ccc2oc(-c3ccc(C(F)(F)F)cc3)nc2c1)N1CCOCC1	0
O=C(Nc1cccnc1)c1ccc(F)c(S(=O)(=O)N2CCOCC2)c1	0
COc1ccccc1-c1cc(C(=O)NCc2cccnc2)c2c(c1)N(C)CCO2	40µM
O=C(NCc1cccs1)C1CCN(c2nc3ncccc3o2)CC1	32µM
CCN(CC)S(=O)(=O)c1ccc(C)c(NCc2ccccc2C#N)c1	0
COc1ccc(C=O)cc1C(C)(C)C	0
O=C(C1CN(C(=O)c2ccccc2F)c2ccccc2O1)N1CCOCC1 (configuration not stated)	0
COc1ccc(-n2c(=O)c3c(n2Cc2ccccc2)CN(CCCc2ccccc2)CC3)cc1	0
O=C(Nc1c(F)cc(F)cc1Br)C1CCN(C(=O)N2CCOc3ccccc32)CC1	0
N#Cc1ccc(C(=O)Nc2ccc(NC(=O)c3cc4ccccc4o3)cc2)c(F)c1	0
CCN(CC)c1cc(CCC(=O)NCc2ccc(Cl)cc2)ccn1	22µM
O=C(NCc1ccc(F)cc1)c1cc(C2CC2)nc2onc(C3CCCN3)c12 (configuration not stated)	0
Cc1cc(C[C@@H]2COC[C@@H]2NC(=O)c2cnn3ccccc23)on1	28µM
COc1ccc(C(NC(=O)CSc2ccc3c(c2)OCCCO3)c2ccccc2)cc1 (configuration not stated)	0
Cc1cc(C)cc(Nc2ncnc3sc4c(c23)CCCC4)c1	0
CC(C)(C)OC(=O)N1CC(Nc2ccc(O)cc2)C1	8.9µM!
CCc1ccc(NC(=O)C2CCCN(c3nnc(C)c4c(C)n(-c5ccccc5)nc34)C2)cc1 (configuration not stated)	0
CC(C)c1noc(-c2cn(C3CCN(C(=O)c4ccccc4)CC3)nn2)n1	0
CCCCCCCCCNC(=O)CC#N	0
Cc1noc(-c2ccn3c(CNC(=O)c4cccc(F)c4)nnc3c2)n1	28µM
